The values that follow come from PubChem BioAssay (NCI).

SMILES strings stand for the structures. The panel holds about 83,000 compounds, 20% with a hit somewhere; the sample as a whole holds those more often.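 Testing used 96-well plates and a 48-hour single-concentration exposure. Example: -40 means 40% of the starting cells died.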 A number with no mark means an inactive call. Active and inactive are the calls of the source. How the source made its calls: active means growth percent below 10; inactive means the rest.

What all share (experiment): NCI-60 one-dose screen, 48 h (100 = growth as untreated, 0 = no growth, -100 = all killed)
In test [1] the test system is BT-549 breast. The conditions noted are these: 10 µM unless noted.
Test [2] has as its system MDA-MB-435 melanoma. The conditions noted are these: 10 µM unless noted.
Test [3] relates to MCF7 breast. The conditions noted are these: 10 µM.
Test [4] relates to HCT-116 colon. The conditions noted are these: 10 µM unless noted.
Test [5] has as its system HCC-2998 colon. The conditions noted are these: 10 µM unless noted.
In test [6] the test system is KM12 colon. The conditions noted are these: 10 µM unless noted.
In test [7] the test system is SW-620 colon. To be noted: 10 µM unless noted.

For the molecule `O=C(O)c1cn(C2CC2)c2cc(N3CCN(C(=O)C[n+]4ccccc4)CC3)c(F)cc2c1=O`, the growth was 102% in test [1]; 99.9% in test [2]; 101% in test [3]; 99.3% in test [4]; 106% in test [5]; 103% in test [6].

`CC(C)C[C@H](C(=O)N[C@H](C(N)=O)C(C)C)N1CC=CCN(OCc2ccccc2)S1(=O)=O`: the growth in test [1] was 98.5% [2.5 µM]; in test [2], 115% [2.5 µM]; in test [7], 102% [2.5 µM]; in test [4], 83.2% [2.5 µM]; in test [6] it was 114% [2.5 µM].

Take `O=C(Nc1ccc(-c2nc3cc4ccccc4cc3[nH]2)cc1)c1cccc(Br)c1`: the growth in test [1] is 47.9%; in test [2] it was 30%; in test [3] it was 27.5%; in test [4], 64.6%; in test [5], 33.1%; in test [6] it was 39.8%.

Take `CC(C)[C@H](NC(=O)Cn1cc(C(=O)O)nn1)C(=O)O`: the growth is 104% in test [1]; 98.8% in test [2]; 97.1% in test [3]; 102% in test [4]; 107% in test [5]; 103% in test [6].

Turning to `COC(=O)/C(CCC=C(C)C)=C1\[C@@H](OC(C)=O)C[C@@]2(C)[C@H]1C[C@@H](O)[C@H]1[C@@]3(C)CC[C@H](NCc4ccccc4)[C@@H](C)[C@@H]3CC[C@@]12C`, the growth is 76.2% in test [1]; 75.7% in test [2]; 63.5% in test [7]; 20.2% in test [4]; 72.8% in test [5]; 72.9% in test [6].

For `O=C(Nc1ccccc1O)c1ccc(-c2ccc(Cl)cc2Cl)o1`, the growth in test [1] was 91.7%; in test [2], 96.9%; in test [3], 87.5%; in test [4] it was 68.7%; in test [5], 96.5%; in test [6], 78.8%.

In the case of `NC(CCc1nc2ccccc2c(=O)[nH]1)C(=O)O` (stereo unspecified), the growth was 97% in test [1]; 100% in test [2]; 102% in test [7]; 105% in test [4]; 112% in test [6].

For the molecule `CCOC(=O)C(CC(=O)O)=C(C(=O)OCC)C(=O)OCC`, the growth was 122% in test [1]; 103% in test [2]; 92% in test [3]; 99.8% in test [4]; 104% in test [5]; 103% in test [6].

`CCOC(=O)C1=C(C)c2ccc(OC)c(OC)c2C1`: the growth in test [1] is 108%; in test [2], 112%; in test [7], 104%; in test [4], 102%; in test [5], 91.2%; in test [6], 101%.

For `COc1ccc(C2C3=C(COC3=O)N(CCO)c3cc4c(cc32)CCC4)cc1` (stereo unspecified), the growth in test [1] is 38.4%; in test [2] it was 0.306% (active); in test [7], 31.5%; in test [4] it was 33.5%; in test [5], 61.1%; in test [6], 21.2%.

As to `COc1cc2nc(-c3cnc(N(C)C)nc3)nc(NC3CCN(Cc4ccccc4)CC3)c2cc1OC`, the growth in test [1] was -1.66% (active); in test [2], -83.6% (active); in test [7], -56.3% (active); in test [4] it was -80.6% (active); in test [5], -92.7% (active); in test [6], -60.9% (active).

Turning to `COC(=O)c1c2c(c(C)[n+]([O-])c1C)C(=O)C(NCc1ccc(F)c(F)c1)=CC2=O`, the growth was 66.4% in test [1]; -88.4% (active) in test [2]; 3.6% (active) in test [7]; 1.74% (active) in test [4]; 9.25% (active) in test [5]; 10.4% in test [6].

Take `Cc1cc2c(c(C)c1Cl)C(=O)/C(=C/c1ccco1)O2`: the growth was 103% in test [1]; 100% in test [2]; 24.7% in test [3]; 98.7% in test [4]; 97.6% in test [5]; 75.9% in test [6].

On to `O=C(/C=C/c1ccccc1)c1ccc(Nc2nc(NCCO)nc(Nc3ccc(Cl)cc3)n2)cc1`, for which the growth in test [1] was 84.4%; in test [2], 77.2%; in test [7] it was 18.7%; in test [4] it was 27.5%; in test [5], 62.5%; in test [6] it was 28.2%.

On to `CCCC(c1nnnn1C1CCCCC1)N1CCN(C(=O)c2ccco2)CC1` (stereo unspecified), for which the growth in test [1] is 58.9%; in test [2] it was -21.7% (active); in test [3], 45.4%; in test [4], 31.7%; in test [5], 76.4%; in test [6], 47.5%.

Consider `FC(F)(F)c1cccc(CNC2CCN(CCc3ccccc3)CC2)c1`, for which the growth is 96.4% in test [1]; 43.6% in test [2]; 63% in test [7]; 31.3% in test [4]; 19.5% in test [5]; 70.2% in test [6].

Turning to `COc1ccc(-n2c(C(O)c3ccccc3)nn(CN3CCOCC3)c2=S)cc1` (stereo unspecified), the growth in test [1] is 108%; in test [2], 106%; in test [3], 105%; in test [4], 105%; in test [5], 106%; in test [6] it was 99.8%.

On to `CCN1C(=O)N(c2ccccc2)C2Nn3c(s/c(=C4\C(=O)N(C(C)C)c5ccccc54)c3=O)=NC21` (stereo unspecified), for which the growth in test [1] was 107%; in test [2] it was 99.7%; in test [7] it was 98.7%; in test [4], 105%; in test [6], 105%.

As to `CCCc1c(C)c2sc(=O)[nH]c2[nH]c1=O`, the growth is 110% in test [1]; 112% in test [2]; 97.6% in test [3]; 106% in test [4]; 106% in test [5]; 105% in test [6].

Regarding `COc1cc(/C=C2\CN(S(=O)(=O)c3ccccc3)C/C(=C\c3cc(CN4CCCC4)c(O)c(OC)c3)C2=O)cc(CN2CCCC2)c1O`, the growth in test [1] is 33.5%; in test [2], -37.1% (active); in test [3], 5.38% (active); in test [4], -81.1% (active); in test [5] it was -87.9% (active); in test [6] it was -56.3% (active).

`COc1ccc2[nH]c(O)c(N=NC(=O)c3oc4ccccc4c3C)c2c1`: the growth in test [1] was 70.1%; in test [2], 28.9%; in test [3], 22.9%; in test [4], -28.6% (active); in test [5] it was 45.5%; in test [6], 43.8%.

`NC(=O)CSc1nc(-c2ccc(F)cc2)cc(-c2ccco2)n1`: the growth in test [1] is 99.5%; in test [2], 104%; in test [7], 116%; in test [4] it was 98%; in test [5], 109%; in test [6], 106%.

Take `CCN1C(=O)N(CC)C2C1NC(=S)N2/N=C/C=C/c1ccccc1OC` (stereo unspecified): the growth is -5.67% (active) in test [1]; -20.9% (active) in test [2]; 17.8% in test [3]; 2.3% (active) in test [4]; 12.4% in test [5].

Consider `Cn1c(/C=C(\C#N)c2cccc(C(F)(F)F)c2)nc2c(N3CCOCC3)nc(Cl)nc21`, for which the growth in test [1] was -13.1% (active); in test [2], -91.5% (active); in test [7], -68.8% (active); in test [4], -85.5% (active); in test [5], 14%; in test [6] it was 19.1%.

As to `CC(=O)c1ccc(NC(=O)Nc2ccc(S(=O)(=O)Nc3ccc(Cl)nn3)cc2)cc1`, the growth is 107% in test [1]; 107% in test [2]; 99.1% in test [3]; 105% in test [4]; 107% in test [5]; 103% in test [6].

`COc1cc(/C=C/C(=O)c2ccc(Nc3nc(NCCO)nc(N4CCOCC4)n3)cc2)cc(OC)c1OC`: the growth in test [1] is 33.5%; in test [2], 10.1%; in test [7], 7.8% (active); in test [4], 9.47% (active); in test [5], 20%; in test [6], 7.4% (active).

Consider `O=C(Nc1ncc(Cc2cccc(C(F)(F)F)c2)s1)C1COc2ccccc2O1` (stereo unspecified), for which the growth was 90.7% in test [1]; 59.1% in test [2]; 81% in test [7]; 83.3% in test [4]; 98.5% in test [5]; 76% in test [6].

In the case of `Nc1nc2c(ncn2[C@@H]2O[C@H](CS)[C@@H](O)[C@H]2O)c(=O)[nH]1`, the growth in test [1] was 100%; in test [2], 99.8%; in test [3], 101%; in test [4] it was 102%; in test [5], 104%; in test [6] it was 101%.

As for `Clc1ccc(Nc2nnc(-c3ccc4c(c3)OCO4)o2)cc1`, the growth is 116% in test [1]; 99.9% in test [2]; 102% in test [7]; 96.7% in test [4]; 98.6% in test [5]; 99.5% in test [6].

In the case of `Brc1ccc(Nc2nc3ccccc3nc2Nc2ccc(Br)cc2)cc1`, the growth in test [2] was -60.2% (active); in test [7] it was -69.9% (active); in test [3], 1.16% (active); in test [4], -86.3% (active); in test [5], -56.5% (active); in test [6], -55.3% (active).

For the molecule `O=C(NC1C(O)OC(CO)C(O)C1O)NS(=O)(=O)c1ccc(Cl)cc1` (stereo unspecified), the growth in test [2] was 100%; in test [7], 100%; in test [3] it was 98.2%; in test [4], 96.9%; in test [5], 115%; in test [6] it was 104%.

With `COc1c2ccoc2c(/C=C/C=O)c2oc(-c3ccccc3)cc(=O)c12`, the growth was 41.2% in test [1]; 64.6% in test [2]; -56.6% (active) in test [4]; 104% in test [5]; 91.4% in test [6].

`O=c1oc2ccc(Cl)cc2c(=O)n1-c1ccc(Cl)cc1F`: the growth was -5.48% (active) in test [2]; 9.15% (active) in test [7]; 0.727% (active) in test [3]; 2.58% (active) in test [4]; 10.7% in test [5]; -9.11% (active) in test [6].

With `O=c1oc2ccc(F)cc2c(=O)n1-c1ccc(F)cc1F`, the growth in test [2] is 11.7%; in test [7], 31.7%; in test [3], 24.8%; in test [4], 24.4%; in test [5], 22.8%; in test [6], 12.6%.

Consider `O=c1oc2ccc(F)cc2c(=O)n1-c1ccc(Br)cc1F`, for which the growth in test [2] was 0.521% (active); in test [7], 10.2%; in test [3] it was -3.48% (active); in test [4], 2.22% (active); in test [5] it was 13.4%; in test [6], 0.328% (active).

For the molecule `O=C(c1ccccc1)N(C(=S)NCCc1ccc(Cl)cc1)c1ccc(Cl)cc1`, the growth in test [2] is 37.9%; in test [7] it was 62.8%; in test [3], 20.8%; in test [4], 45.3%; in test [5] it was 61.9%; in test [6], 26.8%.

Take `COc1cccc(/C(C#N)=C/c2nc3c(N4CCOCC4)nc(Cl)nc3n2C)c1`: the growth in test [2] was -80.2% (active); in test [7], -72% (active); in test [3] it was -44.1% (active); in test [4], -72.9% (active); in test [5], 20%.

With `O=C1c2cc(Cl)ccc2Oc2cc([N+](=O)[O-])ccc2N1c1ccc(F)cc1F`, the growth is 93.4% in test [2]; 85.9% in test [7]; 86.6% in test [3]; 79.7% in test [4]; 115% in test [5].

With `CCCCCCCCCCOC(=O)c1ccccc1C(=O)OCCCC`, the growth in test [1] is 114%; in test [7] it was 102%; in test [4], 84.9%; in test [5], 108%; in test [6], 105%.
